The source of these data is PubChem BioAssay.

Molecules are shown by their SMILES. Calls of active or inactive are those of the source.

The nature of test [1]: optical density shifts of acrAB sulA E. coli – strain DRC41, OD650, 48 h, E. coli filamentation inducer project, primary screen (AID 1152).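 Further: E. coli MC1000 strain DRC41 lacking acrAB efflux pump and sulA.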 The settings on record: higher = more signal, called active from +8 up or from −8 down.
Test [2] is described as follows: probe aLefty1 binding on compound microarray – biochemical, small-molecule microarray, 635/667 nm fluorescence, primary screen (AID 1153).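 Further: score merges spot fluorescence with signal-to-noise ratio from the scanned slide images.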 The settings on record: higher = more signal.
A short description of test [3]: plasmodial surface anion channel blockers, osmotic lysis – cell-based, P. falciparum Indochina, OD700, 1 h, primary screen (AID 1154). Conditions: P. falciparum Indochina infected RBC osmotic lysis, higher = more signal, called active from +8 up or from −8 down.
A short description of test [4]: plasmodial surface anion channel blockers, osmotic lysis – cell-based, P. falciparum Indochina, OD700, 2 h, primary screen (AID 1155).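 Further: lysis reports solute entry through the parasite surface anion channel PSAC.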 The settings on record: P. falciparum Indochina infected erythrocytes, higher = more signal, called active from +8 up or from −8 down.
Test [5] can be described thus: changes in parasitized red cell lysis, either direction – P. falciparum Indochina, OD700, 3 h, PSAC antagonist project, primary screen (AID 1156). Conditions: P. falciparum-infected erythrocytes, osmotic lysis, higher = more signal, called active from +8 up or from −8 down.
The nature of test [6]: plasmodial surface anion channel blockers, osmotic lysis – cell-based, P. falciparum Indochina, OD700, 18 h, primary screen (AID 1157). Conditions: P. falciparum Indochina infected erythrocytes, osmotic lysis OD700, 18 h; higher = more signal, called active from +8 up or from −8 down.
The nature of test [7]: S6 kinase pathway phospho-S6 level changes – cell-based, A549, cytoblot, luminescence, serum-stimulated, primary screen (AID 1158).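 Further: serum-stimulated A549 lung adenocarcinoma cells; signal is phosphorylated S6 detected by cytoblot immunostaining with HRP secondary.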 Conditions: 5 h, higher = more signal.
Test [8] has as its target NADPH oxidase 2 (Homo sapiens) (UniProt P04839). Briefly: compounds shifting NOX2 Amplex Red fluorescence – cell-based, HEK293-NOX2, PMA-stimulated, NOX inhibitor project, primary screen (AID 1159). Further: test concentration not given here. The settings on record: 45 min, higher = more signal, called active from +8 up or from −8 down.
The target in test [9] is NADPH oxidase 4 (Homo sapiens) (UniProt Q9NPH5). The experiment in a line: compounds shifting NOX4 Amplex Red fluorescence – cell-based, HEK293-NOX4, tetracycline-induced, NOX inhibitor project, primary screen (AID 1160). Conditions: HEK293-NOX4, Amplex Red H2O2 fluorescence, 45 min; higher = more signal, called active from +8 up or from −8 down.
Chain of NADPH oxidase 4 (Homo sapiens) (Q9NPH5 whole entry, looked up): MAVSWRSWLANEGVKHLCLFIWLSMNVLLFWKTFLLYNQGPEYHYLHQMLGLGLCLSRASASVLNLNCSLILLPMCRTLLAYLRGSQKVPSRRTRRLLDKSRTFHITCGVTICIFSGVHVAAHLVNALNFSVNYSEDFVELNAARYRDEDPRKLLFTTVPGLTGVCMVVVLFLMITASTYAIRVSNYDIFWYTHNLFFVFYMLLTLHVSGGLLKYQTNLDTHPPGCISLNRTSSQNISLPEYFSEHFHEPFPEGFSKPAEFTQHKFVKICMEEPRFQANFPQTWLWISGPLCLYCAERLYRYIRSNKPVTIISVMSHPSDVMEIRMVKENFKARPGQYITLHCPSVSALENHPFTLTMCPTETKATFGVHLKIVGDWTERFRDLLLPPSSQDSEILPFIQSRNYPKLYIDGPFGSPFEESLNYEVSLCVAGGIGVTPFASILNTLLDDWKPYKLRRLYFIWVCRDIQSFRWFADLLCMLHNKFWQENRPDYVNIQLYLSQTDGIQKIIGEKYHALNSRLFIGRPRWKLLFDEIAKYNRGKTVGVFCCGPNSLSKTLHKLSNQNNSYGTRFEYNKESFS
Test [10] deals with NADPH oxidase 5 (Homo sapiens) (UniProt Q96PH1). Briefly: compounds shifting NOX5 Amplex Red fluorescence – cell-based, HEK293-NOX5, NOX inhibitor project, primary screen (AID 1161). Conditions: HEK293-NOX5, ionomycin, 45 min, higher = more signal.
Chain of NADPH oxidase 5 (Homo sapiens) (Q96PH1 whole entry, looked up): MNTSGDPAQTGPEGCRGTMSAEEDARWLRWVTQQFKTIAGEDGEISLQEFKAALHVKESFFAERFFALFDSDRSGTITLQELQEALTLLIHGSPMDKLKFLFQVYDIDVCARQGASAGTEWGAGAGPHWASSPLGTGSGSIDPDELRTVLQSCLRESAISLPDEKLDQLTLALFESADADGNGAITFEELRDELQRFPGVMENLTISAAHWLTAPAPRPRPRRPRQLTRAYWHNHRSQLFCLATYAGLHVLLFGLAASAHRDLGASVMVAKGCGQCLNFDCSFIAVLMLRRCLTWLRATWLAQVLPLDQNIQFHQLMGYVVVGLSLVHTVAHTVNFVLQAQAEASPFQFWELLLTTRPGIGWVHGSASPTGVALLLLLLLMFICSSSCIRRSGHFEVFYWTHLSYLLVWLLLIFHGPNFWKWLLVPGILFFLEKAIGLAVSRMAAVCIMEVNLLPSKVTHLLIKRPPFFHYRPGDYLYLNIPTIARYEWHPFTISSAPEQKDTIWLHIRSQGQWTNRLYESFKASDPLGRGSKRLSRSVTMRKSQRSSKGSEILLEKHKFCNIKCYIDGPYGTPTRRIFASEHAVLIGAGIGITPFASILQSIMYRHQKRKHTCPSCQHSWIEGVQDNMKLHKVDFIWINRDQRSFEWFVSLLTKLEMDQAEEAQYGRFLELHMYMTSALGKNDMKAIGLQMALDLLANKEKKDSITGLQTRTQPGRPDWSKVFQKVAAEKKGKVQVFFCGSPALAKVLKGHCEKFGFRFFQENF
Test [11] in a line: compound effects on lung adenocarcinoma cell viability – A549, calcein-AM fluorescence, 48 h, basal, profiling panel (AID 1162). Further: test concentration not given here. Conditions: higher = more signal.
The nature of test [12]: compound effects on differentiated 3T3-L1 adipocyte viability – cell-based, 3T3-L1 adipocytes, calcein-AM fluorescence, 48 h, basal, profiling panel (AID 1163). Further: test concentration not given here. Conditions: 3T3-L1 adipocytes viability, higher = more signal.
A short description of test [13]: compound effects on hepatocellular carcinoma cell viability – HepG2, calcein-AM fluorescence, 48 h, basal, profiling panel (AID 1164). Further: test concentration not given here. The settings on record: higher = more signal.
Test [14] in a line: compound effects on multiple myeloma cell viability – MM1S, calcein-AM fluorescence, 48 h, basal, profiling panel (AID 1165). Further: test concentration not given here. Conditions: higher = more signal.
Test [15] is described as follows: calcein-AM signal in unstimulated myeloma cells – cell-based, calcein-AM fluorescence, 48 h, PK04 Diversity Set, profiling panel (AID 1166).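 Further: cells grown under basal conditions without added stimulus; test concentration not given here.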 The settings on record: RPMI8226 myeloma viability, higher = more signal.
Test [16] is described as follows: JC-1 mitochondrial signal, unstimulated HepG2 cells – cell-based, JC-1 fluorescence, 24 h, 100 nL compound, profiling panel (AID 1167). Further: test concentration not given here. The settings on record: HepG2 mitochondrial potential, higher = more signal.
Test [17] in a line: JC-1 mitochondrial signal, unstimulated adipocytes – cell-based, JC-1 fluorescence, 3T3-L1 adipocytes, 24 h, 100 nL compound, profiling panel (AID 1168). Further: test concentration not given here. The settings on record: JC-1 mitochondrial fluorescence, higher = more signal, called active from +8 up or from −8 down.
Test [18] is described as follows: JC-1 mitochondrial signal, unstimulated myeloma cells – cell-based, JC-1 fluorescence, RPMI8226, 24 h, 100 nL compound, profiling panel (AID 1169). Further: test concentration not given here. Conditions: JC-1 mitochondrial potential fluorescence, higher = more signal.
Test [19] in a line: JC-1 mitochondrial signal, unstimulated MM1S myeloma – cell-based, JC-1 fluorescence, 24 h, 100 nL compound, profiling panel (AID 1170). Further: test concentration not given here. The settings on record: MM1S mitochondrial potential, higher = more signal.
A short description of test [20]: resazurin metabolic signal in A549 cells – cell-based, resazurin fluorescence, 24 h, PK04 Diversity Set, profiling panel (AID 1171). Further: test concentration not given here. The settings on record: A549 viability, higher = more signal, called active from +8 up or from −8 down.

Chain of NADPH oxidase 2 (Homo sapiens) (P04839 whole entry, looked up): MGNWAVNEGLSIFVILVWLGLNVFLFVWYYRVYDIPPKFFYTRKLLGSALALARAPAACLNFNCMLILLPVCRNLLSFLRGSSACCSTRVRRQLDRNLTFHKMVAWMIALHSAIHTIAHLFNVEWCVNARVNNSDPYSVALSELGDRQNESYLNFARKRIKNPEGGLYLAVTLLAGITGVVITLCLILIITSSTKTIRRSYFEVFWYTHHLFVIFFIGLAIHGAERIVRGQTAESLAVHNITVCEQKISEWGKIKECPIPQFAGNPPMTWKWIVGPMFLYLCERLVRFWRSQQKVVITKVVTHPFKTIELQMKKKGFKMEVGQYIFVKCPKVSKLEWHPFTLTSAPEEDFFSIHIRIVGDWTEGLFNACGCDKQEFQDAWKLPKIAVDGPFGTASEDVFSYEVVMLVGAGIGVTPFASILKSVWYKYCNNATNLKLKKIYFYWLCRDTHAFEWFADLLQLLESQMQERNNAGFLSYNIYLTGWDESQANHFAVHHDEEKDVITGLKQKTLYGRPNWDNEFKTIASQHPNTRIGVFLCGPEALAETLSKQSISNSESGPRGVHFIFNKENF

As for `COc1cc2c(cc1O)C(c1ccc(CN3CCCC3)cc1)N(Cc1cccc(OC(F)(F)F)c1)CC2` (stereo not given), the z-score was -4.5 (inactive) in test [1]; 12.3 (active) in test [3]; 2.62 (inactive) in test [4]; -0.608 (inactive) in test [5]; 1.14 (inactive) in test [6]; -0.223 in test [7]. In addition, the z-score in [8] is -8.71 (active); in test [9], -4.77 (inactive); in test [10], -6.04; in test [11], -4.78; in test [12] it was 0.0154; in test [13], -5.64. In addition, the z-score in test [14] was -3.22; in [15], -4.48; in test [16], -3.43; in [17], 1.04 (inactive); in test [18] it was -0.955; in test [19], -2.64. Besides, the z-score in test [20] was -4.45 (inactive). In addition, the composite z-score in test [2] is -0.131.
Regarding `COc1ccc(NC(=O)O[C@H]2[C@H](OC(=O)Nc3ccc4c(c3)OCO4)[C@H](OC(=O)Nc3ccc4c(c3)OCO4)[C@@H](OC)O[C@@H]2CO)cc1`, the z-score is -0.723 (inactive) in test [1]; 13.7 (active) in [3]; 1.26 (inactive) in test [4]; 0.99 (inactive) in [5]; 0.597 (inactive) in [6]; -0.0897 in test [7]. The z-score is -1.54 (inactive) in test [8]; -0.399 (inactive) in test [9]; -1.64 in [10]; -0.798 in test [11]; 0.568 in test [12]; -0.54 in [13]. The z-score in test [14] was -0.714; in test [15] it was -0.983; in test [16], -0.0127; in test [17] it was -0.213 (inactive); in test [18], -0.685; in test [19], -1.19. Besides, the z-score in test [20] is -0.339 (inactive). This compound also registered a composite z-score in [2] of 0.114.
Regarding `C=CC[C@]1(C(=O)NCCCOC)N=C(c2ccc(OCCCO)cc2)O[C@H]1c1ccccc1`, the z-score in test [1] is 0.898 (inactive); in [3] it was 12.3 (active); in test [4] it was 0.912 (inactive); in test [5], 0.932 (inactive); in test [6] it was 0.643 (inactive); in test [7], 0.727. Also, the z-score was -2.35 (inactive) in test [8]; -0.164 (inactive) in test [9]; -0.87 in test [10]; 0.0753 in test [11]; 0.301 in test [12]; -1.1 in test [13]. The z-score is -0.464 in test [14]; 0.511 in test [15]; 0.238 in [16]; 0.171 (inactive) in test [17]; -0.446 in test [18]; -0.607 in [19]. Further, the z-score in test [20] was 1.32 (inactive). Moreover, the composite z-score in test [2] is -0.0172.
For `COc1cc(OC)c(C(O)C2C=CC3C(=O)N(c4ccccc4)C(=O)C3N2Nc2ccccc2F)cc1Br` (stereo not given), the z-score in [1] is -1.76 (inactive); in test [3] it was 7.23 (inactive); in test [4] it was 2.36 (inactive); in [5], 0.449 (inactive); in [6], 1.54 (inactive); in test [7], -0.822. Moreover, the z-score in test [8] was -1.32 (inactive); in [9], -4.43 (inactive); in test [10] it was -2.21; in test [11], -1.06; in test [12], -1.41; in [13], 0.302. For the same compound, the z-score in test [14] was -0.303; in test [15], -0.308; in test [16] it was -2.04; in test [17], -1.17 (inactive); in test [18], 0.26; in test [19] it was -0.645. In addition, in test [20], the z-score was -0.568 (inactive). The same compound registered a composite z-score in test [2] of 0.692.
As for `C=CCOC(=O)[C@H]1[C@@H]2C(=O)O[C@@H](c3ccccc3)[C@@H](c3ccccc3)N2[C@@H](c2ccc(OCCOC(=O)[C@H]3C[C@H]4C(=O)NCC(=O)N4[C@H]3c3ccc(O)cc3)cc2)[C@]12C(=O)Nc1ccc(I)cc12`, the z-score in [1] was 0.345 (inactive); in [3] it was 2.6 (inactive); in test [4] it was 2.66 (inactive); in test [5] it was 1.02 (inactive); in [6], 1.33 (inactive); in [7] it was 0.839. Moreover, the z-score in [8] is 1.54 (inactive); in [9], 1.5 (inactive); in test [10], 1.22; in test [11] it was -0.362; in test [12] it was 0.34; in test [13], 1.78. The z-score was 0.782 in [14]; 0.483 in test [15]; -1.63 in test [16]; 0.266 (inactive) in [17]; -0.398 in test [18]; -1.43 in test [19]. In addition, in test [20], the z-score is 0.144 (inactive). Moreover, the composite z-score in test [2] came out at 0.0359.
In the case of `C#CCN=C(N)N`, the z-score in [1] was 0.0764 (inactive); in test [3], 0.269 (inactive); in test [4], 0.347 (inactive); in test [5] it was -0.765 (inactive); in [6] it was -0.0065 (inactive); in [7], -0.871. Also, the z-score was 0.059 (inactive) in test [8]; 0.217 (inactive) in test [9]; -0.0927 in test [10]; -0.268 in [11]; -0.677 in [12]; 0.527 in test [13]. Moreover, the z-score in test [14] was 0.67; in [15], 0.381; in test [16], -0.794; in test [17] it was 0.268 (inactive); in [18], -0.574; in [19], -0.922. Also, the z-score in [20] was 0.0116 (inactive). This compound had a composite z-score in [2] of -0.214.
For `CCC[C@@H]1[C@@H](Sc2ccccc2)[C@@H](C(=O)O)[C@H](c2ccc(C)cc2)N1S(=O)(=O)c1ccc(C)cc1`, the z-score was 0.086 (inactive) in test [1]; 1.44 (inactive) in test [3]; 0.495 (inactive) in test [4]; -0.892 (inactive) in test [5]; 1 (inactive) in test [6]; -0.0334 in test [7]. Also, the z-score in test [8] is 1.82 (inactive); in test [9], 0.872 (inactive); in [10], 1.27; in test [11], -0.861; in [12] it was -0.571; in [13] it was 0.699. The z-score is 0.116 in test [14]; -2.59 in test [15]; -0.772 in test [16]; 1.41 (inactive) in test [17]; -0.134 in test [18]; -1.64 in test [19]. Further, the z-score in [20] was -0.856 (inactive). Besides, the composite z-score in test [2] is 0.0531.
For the compound `O=C(NCCO)C1=C[C@H](Oc2ccccc2I)[C@@H](O)[C@H](NCc2ccc(F)cc2)C1`, the z-score was -1.76 (inactive) in [1]; 5.38 (inactive) in test [3]; 1.82 (inactive) in [4]; 1.33 (inactive) in test [5]; 1.11 (inactive) in test [6]; 0.436 in [7]. For the same compound, the z-score was 0.71 (inactive) in test [8]; -0.89 (inactive) in test [9]; -3.29 in test [10]; 0.576 in test [11]; 2.37 in [12]; -0.793 in test [13]. For the same compound, the z-score was -0.217 in [14]; -1.26 in test [15]; -0.574 in [16]; 0.471 (inactive) in test [17]; 0.391 in [18]; 0.185 in test [19]. In addition, in test [20], the z-score is -1.45 (inactive). This compound also returned a composite z-score in test [2] of -0.338.
As for `C=CCC(OC(C)=O)[C@@H]1[C@@H](N(Cc2ccc(-c3ccccc3)cc2)C(=O)c2cccc3ccccc23)c2cc(OCCCO)ccc2N1C(=O)c1ccc2ccccc2c1` (stereo not given in full), the z-score in [1] is -0.887 (inactive); in [3], 0.441 (inactive); in test [4], -0.35 (inactive); in test [5], -0.0836 (inactive); in test [6], -0.0577 (inactive); in test [7], -0.146. Besides, the z-score in test [8] is -0.634 (inactive); in [9], -0.572 (inactive); in test [10], -4.29; in test [11], 0.197; in [12], -0.114; in test [13], 0.833. In addition, the z-score in test [14] is -0.679; in [15] it was -0.202; in test [16], 1.91; in test [17], -1.3 (inactive); in test [18], -0.53; in test [19] it was 0.0357. Also, the z-score in test [20] was -0.725 (inactive). In test [2], this compound registered a composite z-score of -0.0447.
